Compounds without any hit were thinned out: in the full panel of roughly 79,000, 15% have a hit. Unmarked numbers belong to inactive results. Active and inactive are the calls of the source. No stated cut-off is given here; in the data, active means growth inhibition above about 70%; inactive means the rest.
What was measured:
[1] = NCI Yeast Anticancer Drug Screen. Data for the rad50 strain (AID 155);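 further: 0% = growth of vehicle-only cultures of the same strain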; settings: S. cerevisiae rad50 strain growth inhibition; at 50.0 µM; hits give high values
Outline: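 DNA repair mutant yeast, compound exposure, growth read-out; inhibition is taken relative to vehicle.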

[2] = NCI Yeast Anticancer Drug Screen. Data for the mec2-1 strain (AID 157); settings: S. cerevisiae mec2-1 strain, at 50.0 µM, hits give high values
Outline: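 Yeast mec2-1 mutant treated with compound. Readout: growth inhibition vs vehicle controls.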

[3] = NCI Yeast Anticancer Drug Screen. Data for the sgs1 mgt1 strain (AID 161);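 further: 0% = growth of cultures given vehicle only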; settings: S. cerevisiae sgs1 mgt1 strain, at 50.0 µM, hits give high values
Outline: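 Mutant yeast exposed to compound; growth scored against vehicle-only wells.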

[4] = NCI Yeast Anticancer Drug Screen. Data for the cln2 rad14 strain (AID 165);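 further: 0% = growth equal to vehicle treated cultures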; settings: S. cerevisiae cln2 rad14 strain, at 50.0 µM, hits give high values
Outline: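 cln2 rad14 yeast strain; compound exposure; growth inhibition read vs vehicle controls.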

[5] = NCI Yeast Anticancer Drug Screen. Data for the bub3 strain (AID 167); settings: S. cerevisiae bub3 mutant strain, at 50.0 µM, hits give high values
Outline: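 In this screen, a yeast mutant lacking normal mitotic checkpoint function is challenged with compound. Relative growth versus vehicle gives the inhibition value.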

[6] = NCI Yeast Anticancer Drug Screen. Data for the mlh1 rad18 strain (AID 175); settings: S. cerevisiae mlh1 rad18 strain growth inhibition; at 50.0 µM; hits give high values
Outline: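 Yeast w/ defined DNA-repair lesions; compound exposure; growth vs vehicle controls → % inhibition.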

SMILES	growth inhibition [1]	growth inhibition [2]	growth inhibition [3]	growth inhibition [4]	growth inhibition [5]	growth inhibition [6]
CCCSc1ccc([N+](=O)[O-])cc1[N+](=O)[O-]	31.8%	-5.6%	25.2%	1%	-5.35%	32.8%
CCNC(=O)[B-][N+](C)(C)C	6.75%	0.05%	3.75%	35.4%	-12.4%	4.5%
O=C1NC(=O)c2c1c1cnn(-c3ccccc3)c1n1cccc21	15.1%	4.35%	25.2%	-67%	1.2%	17.7%
COc1ccc(/C=N/NC(=O)O)cc1	4.55%	-5.35%	-24%	-12.3%	-32.5%	-18.4%
O=C(O)C(S)c1ccc2ccccc2c1 (stereo unspecified)	28.6%	19.9%	20.2%	18.6%	12.3%	13.2%
COc1ccc(/C(Cl)=C(\C=O)c2ccc(OC)c(OC)c2)cc1OC	21.9%	4.5%	-0.3%	-17.1%	-3%	-13.1%
O=c1c2ccccc2c(=O)n2n1CC=CC2	-6.45%	-4.2%	-1.75%	-15.2%	-2.75%	-1.9%
COc1ccc(NC(C)c2ccncc2)cc1 (stereo unspecified)	-17.8%	-16%	-29%	-9.95%	-9.9%	-46%
C/C(CC(=O)Nc1cccc(Cl)c1C)=N\NC(=O)c1ccncc1	6.05%	-2.3%	-6.2%	-2%	-0.5%	0.95%
Ic1ccc(-n2cccc2)cc1	8.4%	5.55%	-1.7%	-3.25%	13.8%	-18.6%
COc1cc(OC)c(C(=O)/C=C/c2ccncc2)cc1C(=O)O	10.1%	-14.6%	16.2%	13.3%	19.6%	-5.85%
CC(=O)Oc1cccc(C)c1	-20.6%	-4.75%	-18.8%	-28.4%	-13.2%	-5.65%
CC(C)(C)c1ccc(OCCCl)c(Cl)c1	2.35%	-2.45%	33.7%	-41.9%	0.75%	6.3%
N#Cc1ccc(Oc2ccc(C#N)cc2)cc1	12.2%	-19.6%	-8.45%	18.4%	-0.4%	-1.1%
O=C(O)/C=C/c1cnc[nH]1	-4.9%	-2.3%	-5.65%	11.9%	9.65%	-1%
C[n+]1ccccc1/C=C/c1ccc2c(c1)OCO2	18.3%	5.9%	22.5%	-0.45%	29.9%	6.6%
CN1C(=O)/C(=N/N(c2ccccc2)c2ccccc2)c2ccccc21	-5.4%	26.6%	-3.85%	-3.55%	21.2%	5.5%
CCN1C(NN)=NS(=O)(=O)c2ccccc21	-31.1%	-7.55%	-15.2%	-19.9%	8.2%	10.8%
CCC(=O)NCCc1ccccc1	-16.2%	29.6%	14.3%	-13.1%	-5.8%	-10.4%
O=[N+]([O-])/C(Cl)=C(\NCCO)C(Cl)=C(Cl)Cl	15.6%	19%	38%	17.1%	23.9%	-2.3%
OC(C(=S)N1CCCC1)(c1ccccc1)c1ccccc1	10.8%	17.3%	24.2%	8.45%	9.6%	-0.6%

SMILES	growth inhibition [1]	growth inhibition [2]	growth inhibition [3]	growth inhibition [4]	growth inhibition [5]	growth inhibition [6]
CC(=O)NC(CC(=O)O)C(=O)Nc1ccccc1 (stereo unspecified)	13.8%	36.8%	16.6%	13.6%	8.9%	13.4%
CC(=O)c1ccc(N=C2C=CC(=O)O2)cc1	6.85%	-14.9%	-11.1%	-21.5%	-4.65%	7.65%
O=C(Cc1ccccc1)NS(=O)(=O)c1ccccc1	5.15%	-5.8%	-12.3%	9.15%	-3.95%	4.2%
OC1COC(C2CCCO2)OC1 (stereo unspecified)	10.4%	-6.2%	-2.35%	1.35%	-13.7%	11.8%
CCCCCCCCSCCCC(=O)O	-16.9%	-22.8%	-10.8%	-11.3%	-27.7%	-29.2%
Cc1cc(Cl)ccc1N=NC(=O)NNc1ccc(Cl)cc1C	35.2%	-15.2%	-7.05%	-21.9%	-7.2%	-19.5%
CC(=O)c1c(-c2nc(=S)[nH]c(C)c2C(C)=O)nc(=S)[nH]c1C	15.1%	9.95%	6.3%	0.45%	-1.45%	16.8%
CCCCNS(=O)(=O)c1ccc(C)cc1	-24.6%	-26.4%	-23%	-42.7%	-22%	-21.3%
CCc1ccc(S(N)(=O)=O)cc1	11.1%	-4.1%	-16.3%	-24.6%	-7%	-168%
Nc1ccc(Br)c(N)c1	-0.95%	-3.65%	-5.35%	-16.9%	-21.6%	-24.9%
CC1(C)C2CC(c3ccccc3)C1/C(=C/O)C2=O (stereo unspecified)	-16.9%	-3.2%	2.8%	36.8%	-3.85%	-2.9%
O=C(O)CCCCCCCCCC(=O)O	-15.1%	-17.5%	0%	-24.9%	-7.7%	9.05%
O=C(Nc1cc(C(F)(F)F)ccc1Cl)N(Cc1ccccc1)c1ccccc1	-10.3%	-15.9%	-1.35%	-74.2%	-8.2%	-8.7%
Cc1ccc(S(=O)(=O)N(C)c2cc(Cl)c(I)cc2Cl)cc1	38.9%	-5.05%	8.9%	0.25%	25.1%	5.2%
CCN(C(=O)c1ccc([N+](=O)[O-])cc1)C(c1ccccc1)P(=O)(c1ccccc1)c1ccccc1 (stereo unspecified)	-12.4%	-4.5%	-15.1%	-37%	2.7%	1.45%
CN(C)CC1CCCC(CN(C)C)C1OC(=O)c1ccccc1 (stereo unspecified)	23%	-5.15%	9.25%	-37.5%	14.4%	50.9%
COC(=O)[C@@]1(NC(=O)C(CC(=O)OC(C)(C)C)NC(=O)OC(C)(C)C)C[C@H]1C (stereo partly specified)	-48.8%	-28.6%	-33.2%	6.15%	-3.25%	-14%
COc1cc2c(cc1O)CCN[C@@]21CS[C@H]2c3c(OC(C)=O)c(C)c4c(c3C(COC1=O)N1C2C2NC(Cc3cc(C)c(OC)c(O)c32)[C@@H]1O)OCO4 (stereo partly specified)	91.5% (active)	94% (active)	93.7% (active)	91.5% (active)	92.2% (active)	91.2% (active)
C/C(C[n+]1ccccc1)=N\N=C(N)N	-18.8%	-9.05%	-43.8%	-20.5%	-5.35%	-9.2%
Cc1ccccc1C1(O)c2cccc3cccc(c23)C1(O)c1ccccc1C (stereo unspecified)	2.95%	8.45%	-7.45%	-10.9%	10.9%	-22.4%

From PubChem BioAssay (NCI)
